# According to PubChem BioAssay (EPA / NIEHS):
# Records with an inconclusive call do not appear. Activity calls are given as the source filed them. The calls were made as follows: active = hit-call score of the fitted dose curve at least 0.9, where 1 is the maximum; inconclusive = response in the unintended direction; inactive = score below 0.9.
# Legend:
# [1] = molecular target: D(1A) dopamine receptor (Homo sapiens) (UniProt P21728); experiment: NVS_GPCR_hDRD1: NovaScreen (NVS) G Protein-Coupled Receptor Assay for human Dopamine Receptor D1 (DRD1) (AID 2283269)
# Chain of D(1A) dopamine receptor (Homo sapiens) (P21728 whole entry, looked up): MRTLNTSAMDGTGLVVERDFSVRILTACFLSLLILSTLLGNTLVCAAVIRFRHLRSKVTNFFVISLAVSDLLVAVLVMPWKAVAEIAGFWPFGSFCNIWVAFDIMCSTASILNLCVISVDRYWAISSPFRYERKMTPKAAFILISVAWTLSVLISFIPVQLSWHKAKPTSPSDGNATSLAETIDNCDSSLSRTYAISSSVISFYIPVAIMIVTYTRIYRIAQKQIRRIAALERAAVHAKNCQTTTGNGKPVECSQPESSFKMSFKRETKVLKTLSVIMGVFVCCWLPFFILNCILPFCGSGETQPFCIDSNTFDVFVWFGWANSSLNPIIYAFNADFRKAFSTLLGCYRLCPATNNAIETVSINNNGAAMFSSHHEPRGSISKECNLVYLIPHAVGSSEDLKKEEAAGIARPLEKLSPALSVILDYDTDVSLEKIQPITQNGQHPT
# Summary of the method: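 Cell-free radioligand binding to human DRD1 from HEK293 membranes, read 1 h after dosing by filter-based scintillation counting. Loss of signal versus DMSO baseline marks displacement. Primary screen at 25 uM single concentration in duplicate; actives followed up in concentration series.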
# [2] = molecular target: Neuropeptide Y receptor type 2 (Homo sapiens) (UniProt P49146); experiment: NVS_GPCR_hNPY2: NovaScreen (NVS) G Protein-Coupled Receptor Assay for human Neuropeptide Receptor Y2 (NPY2) (AID 2283277)
# Summary of the method: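 Radioligand binding on membranes extracted from SK-N-MC cells, cell-free, read 1 h after dosing by filter-based scintillation counting. Loss of signal vs DMSO. Primary screen in duplicate at 25 uM; actives followed up in concentration-response up to 50 uM.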
# [3] = molecular target: Muscarinic acetylcholine receptor M2 (Homo sapiens) (UniProt P08172); experiment: NVS_GPCR_hM2: NovaScreen (NVS) G Protein-Coupled Receptor Assay for human Muscarinic, M2 Receptor (AID 2283273)
# Chain of Muscarinic acetylcholine receptor M2 (Homo sapiens) (P08172 whole entry, looked up): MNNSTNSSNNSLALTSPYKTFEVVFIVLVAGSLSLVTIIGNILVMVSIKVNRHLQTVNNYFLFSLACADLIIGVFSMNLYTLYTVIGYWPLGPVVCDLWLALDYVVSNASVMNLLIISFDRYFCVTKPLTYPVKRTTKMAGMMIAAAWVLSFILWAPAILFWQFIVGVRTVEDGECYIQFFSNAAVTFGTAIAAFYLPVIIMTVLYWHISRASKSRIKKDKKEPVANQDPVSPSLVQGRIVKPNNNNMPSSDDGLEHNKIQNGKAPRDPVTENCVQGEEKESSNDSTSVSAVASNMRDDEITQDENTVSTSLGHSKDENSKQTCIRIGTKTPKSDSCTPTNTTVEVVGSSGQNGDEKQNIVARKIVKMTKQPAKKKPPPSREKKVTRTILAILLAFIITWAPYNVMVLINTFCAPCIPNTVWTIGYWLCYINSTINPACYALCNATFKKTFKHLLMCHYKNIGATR
# Summary of the method: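 CHO membrane prep, radioligand + test compound, 1 h; filtration, scintillation count. Screen 25 uM duplicate → conc. series for actives. Readout: decrease in binding vs DMSO control.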
# [4] = molecular target: human Opioid Receptor Delta 1 (Opiate D1), OPRD1 (gene 4985) (UniProt P41143); experiment: NVS_GPCR_hOpiate_D1: NovaScreen (NVS) G Protein-Coupled Receptor Assay for human Opioid Receptor Delta 1 (Opiate D1) (AID 2283280)
# Chain of human Opioid Receptor Delta 1 (Opiate D1), OPRD1 (gene 4985) (P41143 whole entry, looked up): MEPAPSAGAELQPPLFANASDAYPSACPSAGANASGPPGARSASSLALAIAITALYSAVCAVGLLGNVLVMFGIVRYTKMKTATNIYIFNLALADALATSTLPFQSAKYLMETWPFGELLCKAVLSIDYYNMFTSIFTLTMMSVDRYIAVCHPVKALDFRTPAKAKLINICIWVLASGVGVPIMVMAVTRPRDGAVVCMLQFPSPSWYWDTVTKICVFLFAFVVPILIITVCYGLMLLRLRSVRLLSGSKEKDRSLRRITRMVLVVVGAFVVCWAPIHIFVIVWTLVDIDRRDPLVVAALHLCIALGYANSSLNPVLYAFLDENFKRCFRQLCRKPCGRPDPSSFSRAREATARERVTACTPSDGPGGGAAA
# Summary of the method: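 Radioligand displacement on membranes from CHO cells expressing the receptor, read by filter scintillation counting 1 h after dosing. Duplicate single-point screen at 25 uM, then concentration series for actives; loss of signal versus DMSO.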
# [5] = molecular target: human Neurokinin, NK2 Receptor, TACR2 (gene 6865) (UniProt P21452); experiment: NVS_GPCR_hNK2: NovaScreen (NVS) G Protein-Coupled Receptor Assay for human Neurokinin, NK2 Receptor (AID 2283278);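 also: actives reduce bound radioligand signal relative to DMSO baseline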
# Chain of human Neurokinin, NK2 Receptor, TACR2 (gene 6865) (P21452 whole entry, looked up): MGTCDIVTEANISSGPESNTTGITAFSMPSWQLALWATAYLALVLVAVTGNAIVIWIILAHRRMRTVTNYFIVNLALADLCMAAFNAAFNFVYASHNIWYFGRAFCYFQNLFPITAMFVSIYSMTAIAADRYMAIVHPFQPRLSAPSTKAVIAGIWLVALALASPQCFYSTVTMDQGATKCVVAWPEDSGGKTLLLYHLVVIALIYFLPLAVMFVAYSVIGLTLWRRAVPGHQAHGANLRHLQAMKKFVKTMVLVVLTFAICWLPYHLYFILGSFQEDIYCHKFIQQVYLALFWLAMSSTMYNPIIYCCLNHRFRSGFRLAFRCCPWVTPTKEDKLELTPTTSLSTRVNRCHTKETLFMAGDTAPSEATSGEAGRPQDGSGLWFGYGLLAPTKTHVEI
# Summary of the method: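 CHO-derived membrane protein, radioligand displacement, filter scintillation read at 4 h post-dose. Single-point 25 uM in duplicate, then concentration series for actives; DMSO as negative control.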
# [6] = molecular target: human Adrenergic, Beta 1 Receptor (Adrb1), ADRB1 (gene 153) (UniProt P08588); experiment: NVS_GPCR_hAdrb1: NovaScreen (NVS) G Protein-Coupled Receptor Assay for human Adrenergic, Beta 1 Receptor (Adrb1) (AID 2283258)
# Chain of human Adrenergic, Beta 1 Receptor (Adrb1), ADRB1 (gene 153) (P08588 whole entry, looked up): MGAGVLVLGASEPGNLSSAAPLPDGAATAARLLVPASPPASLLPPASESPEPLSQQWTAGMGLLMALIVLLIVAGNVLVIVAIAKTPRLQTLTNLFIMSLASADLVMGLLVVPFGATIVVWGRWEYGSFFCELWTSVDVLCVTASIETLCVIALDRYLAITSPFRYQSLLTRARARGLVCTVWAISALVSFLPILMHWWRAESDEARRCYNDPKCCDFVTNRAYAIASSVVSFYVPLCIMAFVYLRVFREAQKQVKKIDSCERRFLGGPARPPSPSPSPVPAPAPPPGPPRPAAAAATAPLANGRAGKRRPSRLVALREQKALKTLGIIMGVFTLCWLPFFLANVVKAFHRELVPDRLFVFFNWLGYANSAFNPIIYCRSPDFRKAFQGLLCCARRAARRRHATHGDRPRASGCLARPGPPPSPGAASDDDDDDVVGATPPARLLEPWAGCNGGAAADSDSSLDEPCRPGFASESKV
# Summary of the method: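 Cell-free radioligand displacement on receptor from human neuroepithelioma cells; 2 h after dosing, filter-based scintillation counting. Primary screen in duplicate at 25 uM, actives retested in concentration series; loss of signal vs DMSO baseline.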
# [7] = molecular target: human Dopamine Receptor D2 (DRD2), DRD2 (gene 1813) (UniProt P14416); experiment: NVS_GPCR_hDRD2s: NovaScreen (NVS) G Protein-Coupled Receptor Assay for human Dopamine Receptor D2 (DRD2) (AID 2283266)
# Chain of human Dopamine Receptor D2 (DRD2), DRD2 (gene 1813) (P14416 whole entry, looked up): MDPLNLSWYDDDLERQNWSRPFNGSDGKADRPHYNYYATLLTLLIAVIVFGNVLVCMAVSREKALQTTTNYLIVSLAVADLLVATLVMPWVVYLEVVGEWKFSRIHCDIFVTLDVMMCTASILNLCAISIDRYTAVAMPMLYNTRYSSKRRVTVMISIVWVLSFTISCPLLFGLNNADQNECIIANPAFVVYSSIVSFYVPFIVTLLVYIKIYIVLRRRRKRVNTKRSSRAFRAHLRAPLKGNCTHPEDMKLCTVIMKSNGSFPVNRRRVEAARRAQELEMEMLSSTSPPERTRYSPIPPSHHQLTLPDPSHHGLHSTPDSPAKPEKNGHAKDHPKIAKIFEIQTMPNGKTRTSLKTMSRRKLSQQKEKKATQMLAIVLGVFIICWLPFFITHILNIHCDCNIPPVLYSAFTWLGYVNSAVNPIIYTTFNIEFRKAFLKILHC
# Summary of the method: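 Radioligand displacement used human DRD2 membranes extracted from CHO cells and was read by filter-based scintillation counting after 1.5 hours. Primary screening was in duplicate at 25 uM. Loss of signal versus DMSO was fitted, with concentration series in follow-up.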
# [8] = molecular target: Beta-2 adrenergic receptor (Homo sapiens) (UniProt P07550); experiment: NVS_GPCR_hAdrb2: NovaScreen (NVS) G Protein-Coupled Receptor Assay for human Adrenergic, Beta 2 Receptor (Adrb2) (AID 2283261)
# Summary of the method: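 Filter-based radioligand binding using receptor prepared from CHO cells, 1 h incubation, scintillation counting. Primary screen in duplicate at 25 uM, actives retested in concentration series; loss of binding relative to DMSO.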
# [9] = molecular target: Muscarinic acetylcholine receptor M3 (Homo sapiens) (UniProt P20309); experiment: NVS_GPCR_hM3: NovaScreen (NVS) G Protein-Coupled Receptor Assay for human Muscarinic, M3 Receptor (AID 2283272)
# Summary of the method: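 Radioligand displacement binding on human M3 receptor in CHO-derived membranes, 1 h incubation, filter-based scintillation counting. Primary screen in duplicate at 25 uM; actives followed up in concentration series; loss of signal versus DMSO.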
# [10] = molecular target: human Muscarinic, M4 Receptor, CHRM4 (gene 1132) (UniProt P08173); experiment: NVS_GPCR_hM4: NovaScreen (NVS) G Protein-Coupled Receptor Assay for human Muscarinic, M4 Receptor (AID 2283274)
# Summary of the method: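 Cell-free radioligand displacement using CHO-derived human M4 receptor protein, 1 h after dosing; bound radioactivity by filtration and scintillation counting. Primary screen single 25 uM duplicate, actives followed in concentration series.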
# [11] = molecular target: human Neuropeptide Receptor Y1 (NPY1), NPY1R (gene 4886) (UniProt P25929); experiment: NVS_GPCR_hNPY1: NovaScreen (NVS) G Protein-Coupled Receptor Assay for human Neuropeptide Receptor Y1 (NPY1) (AID 2283276)
# Summary of the method: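 Cell-free radioligand binding using receptor extracted from SK-N-MC cells, 1 h incubation, filter-based scintillation counting. Primary screen single concentration 25 uM in duplicate; actives followed in concentration series. Loss of bound signal scored versus DMSO.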
# [12] = molecular target: human Adenosine A2a Receptor (AdoRA2a), ADORA2A (gene 135) (UniProt P29274); experiment: NVS_GPCR_hAdoRA2a: NovaScreen (NVS) G Protein-Coupled Receptor Assay for human Adenosine A2a Receptor (AdoRA2a) (AID 2283256)
# Chain of human Adenosine A2a Receptor (AdoRA2a), ADORA2A (gene 135) (P29274 whole entry, looked up): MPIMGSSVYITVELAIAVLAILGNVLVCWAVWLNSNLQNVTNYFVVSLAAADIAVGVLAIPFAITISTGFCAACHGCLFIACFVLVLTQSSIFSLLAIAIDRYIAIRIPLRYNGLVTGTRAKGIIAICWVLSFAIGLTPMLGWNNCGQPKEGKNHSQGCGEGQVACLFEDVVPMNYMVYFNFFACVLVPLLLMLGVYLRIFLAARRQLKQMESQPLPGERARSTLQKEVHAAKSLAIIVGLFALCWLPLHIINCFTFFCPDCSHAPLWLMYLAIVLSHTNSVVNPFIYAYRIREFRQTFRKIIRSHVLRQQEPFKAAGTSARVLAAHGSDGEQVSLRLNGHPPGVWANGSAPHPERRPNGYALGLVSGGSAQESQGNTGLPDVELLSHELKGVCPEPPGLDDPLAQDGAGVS
# Summary of the method: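 Radioligand displacement on HEK293-derived membrane protein, cell-free; filter-based scintillation counting 1.5 hours after dosing, loss of signal vs DMSO. Single-point duplicate screen at 25 uM, actives retested in concentration series.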
# [13] = molecular target: human Adenosine A1 Receptor (AdoRA1), ADORA1 (gene 134) (UniProt P30542); experiment: NVS_GPCR_hAdoRA1: NovaScreen (NVS) G Protein-Coupled Receptor Assay for human Adenosine A1 Receptor (AdoRA1) (AID 2283254)
# Chain of human Adenosine A1 Receptor (AdoRA1), ADORA1 (gene 134) (P30542 whole entry, looked up): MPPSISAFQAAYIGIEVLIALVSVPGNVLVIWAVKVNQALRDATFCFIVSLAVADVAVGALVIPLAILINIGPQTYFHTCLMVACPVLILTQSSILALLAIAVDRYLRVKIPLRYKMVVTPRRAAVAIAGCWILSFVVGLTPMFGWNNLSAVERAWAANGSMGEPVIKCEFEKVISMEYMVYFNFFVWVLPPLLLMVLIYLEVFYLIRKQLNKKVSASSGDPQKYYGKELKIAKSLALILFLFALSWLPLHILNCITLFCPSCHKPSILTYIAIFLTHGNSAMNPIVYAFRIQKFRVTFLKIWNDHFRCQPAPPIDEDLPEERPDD
# Summary of the method: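 Membranes from human cortical tissue were incubated with radioligand and test chemical for 1 hour, then filtered and counted. Activity was taken as signal loss relative to DMSO, screened at 25 uM in duplicate before concentration-response follow-up.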
# [14] = molecular target: human Adrenergic, Alpha 2c Receptor (Adra2C), ADRA2C (gene 152) (UniProt P18825); experiment: NVS_GPCR_hAdra2C: NovaScreen (NVS) G Protein-Coupled Receptor Assay for human Adrenergic, Alpha 2c Receptor (Adra2C) (AID 2283259)
# Chain of human Adrenergic, Alpha 2c Receptor (Adra2C), ADRA2C (gene 152) (P18825 whole entry, looked up): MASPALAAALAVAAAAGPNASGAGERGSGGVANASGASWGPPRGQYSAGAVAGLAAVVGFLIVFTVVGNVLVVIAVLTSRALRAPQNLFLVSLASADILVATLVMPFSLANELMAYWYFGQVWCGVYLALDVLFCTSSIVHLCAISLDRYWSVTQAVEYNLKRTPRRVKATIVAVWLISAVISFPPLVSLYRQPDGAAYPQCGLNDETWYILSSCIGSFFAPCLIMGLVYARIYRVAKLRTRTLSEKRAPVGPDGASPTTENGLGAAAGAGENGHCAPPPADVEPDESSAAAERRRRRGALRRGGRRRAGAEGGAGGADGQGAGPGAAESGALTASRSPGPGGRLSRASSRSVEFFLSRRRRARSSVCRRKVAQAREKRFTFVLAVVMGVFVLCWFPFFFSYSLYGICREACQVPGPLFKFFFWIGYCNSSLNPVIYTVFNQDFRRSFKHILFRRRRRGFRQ
# Summary of the method: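 Radioligand binding on Sf9-expressed receptor membranes, 1 h after chemical dosing, filter-based scintillation read-out. Loss of binding fitted positively versus DMSO; primary duplicate screen at 25 uM, actives retested in concentration series.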
# [15] = molecular target: Muscarinic acetylcholine receptor M1 (Homo sapiens) (UniProt P11229); experiment: NVS_GPCR_hM1: NovaScreen (NVS) G Protein-Coupled Receptor Assay for human Muscarinic, M1 Receptor (AID 2283270)
# Summary of the method: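 Cell-free radioligand displacement using membrane protein extracted from CHO cells, read by filter-based scintillation counting 1 h after dosing. Loss of bound signal fitted versus DMSO; primary screen single concentration 25 uM in duplicate, actives followed by concentration series.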
# [16] = molecular target: human Adrenergic, Alpha 2A Receptor (Adra2A), ADRA2A (gene 150) (UniProt P08913); experiment: NVS_GPCR_hAdra2A: NovaScreen (NVS) G Protein-Coupled Receptor Assay for human Adrenergic, Alpha 2A Receptor (Adra2A) (AID 2283257)
# Chain of human Adrenergic, Alpha 2A Receptor (Adra2A), ADRA2A (gene 150) (P08913 whole entry, looked up): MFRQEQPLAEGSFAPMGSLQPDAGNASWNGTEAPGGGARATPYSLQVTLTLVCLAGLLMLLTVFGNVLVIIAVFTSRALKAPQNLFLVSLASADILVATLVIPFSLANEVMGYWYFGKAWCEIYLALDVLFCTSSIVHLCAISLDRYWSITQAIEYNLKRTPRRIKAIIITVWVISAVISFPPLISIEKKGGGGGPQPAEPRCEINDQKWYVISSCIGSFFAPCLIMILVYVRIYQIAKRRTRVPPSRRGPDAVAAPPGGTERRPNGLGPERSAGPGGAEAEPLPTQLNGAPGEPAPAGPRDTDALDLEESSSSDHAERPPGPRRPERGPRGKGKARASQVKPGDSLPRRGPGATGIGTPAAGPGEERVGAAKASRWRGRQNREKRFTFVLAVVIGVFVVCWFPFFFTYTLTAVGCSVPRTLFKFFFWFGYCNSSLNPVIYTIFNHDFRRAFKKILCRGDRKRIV
# Summary of the method: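 Radioligand filter-binding was run on HT29-derived membranes, cell-free, read by scintillation counting 1 h after dosing. Primary screening was in duplicate at 25 uM, with concentration series in follow-up. Loss of signal versus DMSO indicates displacement.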
# [17] = molecular target: human Endothelin Receptor Type B (ETB), EDNRB (gene 1910) (UniProt P24530); experiment: NVS_GPCR_hETB: NovaScreen (NVS) G Protein-Coupled Receptor Assay for human Endothelin Receptor Type B (ETB) (AID 2283267)
# Summary of the method: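 Human astrocytoma cell membranes; radioligand competitive binding read by filter scintillation counting 4 hours after dosing. Single-concentration duplicate screen at 25 uM, then singleton concentration-response up to 50 uM; loss of signal versus DMSO.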
# [18] = molecular target: human Histamine 1 Receptor (H1), HRH1 (gene 3269) (UniProt P35367); experiment: NVS_GPCR_hH1: NovaScreen (NVS) G Protein-Coupled Receptor Assay for human Histamine 1 Receptor (H1) (AID 2283268)
# Summary of the method: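 Cell-free radioligand displacement at human H1 receptor, 1 h, filter scintillation counting; primary screen 25 uM in duplicate, hits in concentration series; loss of binding fitted vs DMSO.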
# [19] = molecular target: human Serotonin, 5-Hydroxytryptamine Receptor 7 (5HT7), HTR7 (gene 3363) (UniProt P34969); experiment: NVS_GPCR_h5HT7: NovaScreen (NVS) G Protein-Coupled Receptor Assay for human Serotonin, 5-Hydroxytryptamine Receptor 7 (5HT7) (AID 2283255);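 also: hits reduce specific radioligand binding relative to DMSO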
# Chain of human Serotonin, 5-Hydroxytryptamine Receptor 7 (5HT7), HTR7 (gene 3363) (P34969 whole entry, looked up): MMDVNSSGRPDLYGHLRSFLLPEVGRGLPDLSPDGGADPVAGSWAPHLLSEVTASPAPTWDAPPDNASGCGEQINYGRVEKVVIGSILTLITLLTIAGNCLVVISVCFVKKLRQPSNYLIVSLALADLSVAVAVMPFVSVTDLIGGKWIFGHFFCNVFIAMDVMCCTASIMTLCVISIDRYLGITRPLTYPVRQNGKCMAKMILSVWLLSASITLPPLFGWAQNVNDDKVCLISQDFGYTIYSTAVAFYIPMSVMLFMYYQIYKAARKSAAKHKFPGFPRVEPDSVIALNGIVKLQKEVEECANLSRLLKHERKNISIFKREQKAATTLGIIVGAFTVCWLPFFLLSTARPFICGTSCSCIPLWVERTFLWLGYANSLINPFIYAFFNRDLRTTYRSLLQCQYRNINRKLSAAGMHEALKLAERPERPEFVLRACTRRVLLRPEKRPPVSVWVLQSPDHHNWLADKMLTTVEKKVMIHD
# Summary of the method: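 Radioligand displacement on membranes from CHO cells expressing human 5HT7, 1 h incubation, filter-based scintillation counting. Primary screen used a single 25 uM concentration in duplicate; actives were followed up in concentration series.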
# [20] = molecular target: Type-1 angiotensin II receptor (Homo sapiens) (UniProt P30556); experiment: NVS_GPCR_hAT1: NovaScreen (NVS) G Protein-Coupled Receptor Assay for human Angiotensin II receptor type 1 (AT1) (AID 2283263)
# Summary of the method: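 Membranes from KAN-TS cells; radioligand competitive displacement, 3 h, filtration and scintillation counting. Single-point duplicate screen at 25 uM, then concentration-response up to 50 uM for hits; loss of signal fitted versus DMSO.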
smiles,measurement,setting,value
Oc1ccccc1Br,outcome,[1],inactive
Nc1ccc(Cl)cc1,outcome,[2],inactive
CC(C)(C)OOC(C)(C)C,outcome,[3],inactive
same,outcome,[4],inactive
COP(N)(=S)OC,outcome,[1],inactive
Nc1ccc([N+](=O)[O-])cc1Cl,outcome,[1],inactive
CCOP(=S)(OCC)SCSc1ccc(Cl)cc1,outcome,[5],inactive
CCCN(CCC)c1c([N+](=O)[O-])cc(C(C)C)cc1[N+](=O)[O-],outcome,[6],inactive
same,outcome,[7],inactive
ClC1=C(Cl)C2(Cl)C3C(Cl)C(Cl)CC3C1(Cl)C2(Cl)Cl (stereo not given),outcome,[8],inactive
same,outcome,[7],inactive
same,outcome,[4],inactive
CCOP(=S)(OCC)SCn1nnc2ccccc2c1=O,outcome,[5],inactive
O=S1(=O)OCC2C(CO1)C1(Cl)C(Cl)=C(Cl)C2(Cl)C1(Cl)Cl (stereo not given),outcome,[5],inactive
CCOP(=S)(Oc1ccc([N+](=O)[O-])cc1)c1ccccc1 (stereo not given),outcome,[6],inactive
same,outcome,[1],inactive
same,outcome,[9],inactive
same,outcome,[10],inactive
CC(C)(C)c1ccccc1OP(=O)(Oc1ccccc1)Oc1ccccc1,AC50,[5],17.2 µM (active)
ClC(Cl)c1ccccc1,AC50,[11],5.17 µM (active)
Cn1[nH]nnc1=S,outcome,[5],inactive
O=[N+]([O-])c1cc(Cl)ccc1Cl,outcome,[12],inactive
O=c1ssc(Cl)c1Cl,AC50,[1],1.21 µM (active)
Cc1ccc2c(c1N)C(=O)c1ccccc1C2=O,AC50,[13],16.3 µM (active)
same,AC50,[12],4.77 µM (active)
N#Cc1c(-c2ccc(Cl)cc2)[nH]c(C(F)(F)F)c1Br,outcome,[12],inactive
same,outcome,[1],inactive
CC(C)Nc1ccc(Nc2ccccc2)cc1,AC50,[1],25 µM (active)
same,AC50,[3],2.71 µM (active)
same,AC50,[5],20 µM (active)
CCCCCCCc1ccc(O)cc1,outcome,[14],inactive
same,outcome,[5],inactive
CCNc1nc(Cl)nc(NC(C)(C)C)n1,outcome,[13],inactive
CC1(C)CN=C(NN=C(/C=C/c2ccc(C(F)(F)F)cc2)/C=C/c2ccc(C(F)(F)F)cc2)NC1,AC50,[14],8.95 µM (active)
same,AC50,[15],19.6 µM (active)
CC(Cc1ccc(OCC(=O)O)cc1)NCC(O)c1csc(C(F)(F)F)n1 (stereo not given),AC50,[16],25 µM (active)
CCCCN(CCCC)SN(C)C(=O)Oc1cccc2c1OC(C)(C)C2,outcome,[6],inactive
same,outcome,[17],inactive
same,outcome,[18],inactive
same,outcome,[4],inactive
Cc1cc(C)c(C(=O)P(=O)(c2ccccc2)c2ccccc2)c(C)c1,AC50,[13],36 µM (active)
same,AC50,[5],0.367 µM (active)
Nc1cc2c3c(c1)C(c1ccccc1)=N[C@@H](NC(=O)c1cccnc1)C(=O)N3CC2,outcome,[19],inactive
CCC(C)(C)c1ccc(O)cc1,outcome,[3],inactive
CSC(C)(C)C=NO,outcome,[13],inactive
same,outcome,[19],inactive
same,outcome,[12],inactive
same,outcome,[16],inactive
same,outcome,[14],inactive
same,outcome,[20],inactive
same,outcome,[1],inactive
same,outcome,[3],inactive
same,outcome,[5],inactive
same,outcome,[4],inactive
O=C(O)C1C(C(=O)O)C2(Cl)C(Cl)=C(Cl)C1(Cl)C2(Cl)Cl (stereo not given),outcome,[4],inactive
